The full list was thinned out, with hits kept by preference.
Eya2 inh = Eya2 (human) phosphatase inhibition. actives 0.006% (n = 330,000). AID 488837. Potency, µM (top dose mostly 76.9 µM), without a hit: top-dose activity, negative = inhibition, usual class: inhibitors. recombinant Eya2, OMFP fluorescence dephosphorylation (OMFP is methylfluorescein phosphate). O00167; further: on the % scale 0 is the no-effect control and ±100 the full control effect
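Eya2 protein (added as 0.2 uM solution) was preincubated with compound for 10 min at ambient temperature in 50 mM HEPES pH 7.5, 50 mM NaCl, 5 uM MgCl2, 0.05% BSA, 1 mM DTT. OMFP (added at 50 uM) then reacted 10 min; fluorescence read at 485/525 nm.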
GALK inhibitor = galactokinase (human) inhibition. P51570. Purified GALK, Kinase-Glo residual ATP luminescence. Potency, µM (series often up to 57.5 µM), for inactives: top-dose activity change, negative = inhibition, usual class: inhibitors. actives 0.007% (n = 270,000); further: on the % scale 0 is the no-effect control and ±100 the full control effect
Target sequence (P51570 whole entry, looked up): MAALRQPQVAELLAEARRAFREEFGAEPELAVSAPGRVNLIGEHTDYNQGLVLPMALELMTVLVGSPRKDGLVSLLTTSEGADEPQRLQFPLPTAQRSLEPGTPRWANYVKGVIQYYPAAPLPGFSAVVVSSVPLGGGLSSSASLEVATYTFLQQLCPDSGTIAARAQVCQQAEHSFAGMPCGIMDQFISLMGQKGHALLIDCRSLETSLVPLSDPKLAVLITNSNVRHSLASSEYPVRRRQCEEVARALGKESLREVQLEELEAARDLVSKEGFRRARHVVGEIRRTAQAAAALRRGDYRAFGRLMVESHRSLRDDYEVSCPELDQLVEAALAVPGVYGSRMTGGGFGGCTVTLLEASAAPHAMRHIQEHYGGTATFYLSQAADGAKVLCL
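GALK at 5 nM final was combined with compound, 35 uM ATP and 100 uM galactose in HEPES pH8.0 with MgCl2 and DTT. The reaction ran one hour at room temperature before luminescent ATP detection.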
USP2a inh = inhibitors of human ubiquitin-specific protease USP2a; O75604; USP2 core, Ub-CHOP2 coupled fluorogenic reporter, 485/531; Potency, µM (top dose mostly 38.3 µM), without a hit: at the highest dose activity change, negative = inhibition, usual class: inhibitors; actives 0.01% (n = 330,000); AID 463254;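 further: plate controls were DMSO wells for no effect and full inhibition by NEM control for full effect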
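USP2 core (10nM final) preincubated 30min RT with compound in 20mM Tris-HCl pH 8.0, 2mM CaCl2, 2mM beta-mercaptoethanol, 0.05% CHAPS; 25nM Ub-CHOP2 plus 25nM reporter substrate added, fluorescence (Ex485/Em531) read after 60min.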
ClpP mod = qHTS Assay for Activators of ClpP. Potency, µM (doses to about 57.5 µM), for the others: at the highest dose activity change, negative = active. ATP-dependent Clp protease proteolytic subunit (Bacillus subtilis (strain 168)), P80244. purified B. subtilis ClpP, FRET peptide cleavage, 20 min. AID 651965, 2013. actives 1.9% (n = 340,000); active means well fitted falling curve with a large enough effect; inconclusive means small, poorly fitted or top-dose-only effect; inactive means no such curve, though single readings can be large or run the other way; further: the source files actives as falling curves though it sought activators and does not explain the sign; nearly all actives have a fitted effect of over 65% in size
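FRET quenching reversal measured ClpP activation: 10 microg/mL B. subtilis ClpP at pH 8 with the FRET-FV decapeptide, read at 430 nm after 320 nm excitation. The 20-min minus 0-min signal was scaled between DMSO/no-enzyme wells and ADEP (5.8 microM final).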
Starred values were filed as active, the others as inactive; ? = inconclusive; . = no result given; ! = repeats disagree; [ ] = another dose, or the depositor's remark. Unless noted, the call rests on the fitted dose curve; in most records, active means well fitted inhibition curve with a large enough effect; inconclusive means small, poorly fitted or top-dose-only effect, or effect the other way; inactive means flat fitted curve, though single readings scatter. Potency means the concentration at half of the fitted maximal effect.

SMILES	Eya2 inh	GALK inhibitor	USP2a inh	ClpP mod
CCOC(=O)CC(SP1(=S)OCC2(CCCCC2)CO1)C(=O)OCC (stereo not given)	.	.	.	28.2µM*
c1ccc2c(CN3CCN(C4CCCCC4)CC3)c[nH]c2c1	-11.1%	0.9%	-2.7%	-1.4%
Cc1ccsc1-c1nc(CSCC(=O)N2CCC3(CC2)OCCO3)c(C)o1	6.9%	0.3%	5.8%	31.6µM*
CC(=O)N(C1=NCCCS1)c1ccc(Cl)cc1	-13.3%	1.1%	-0.3%	.
Cc1ccc(N/N=C/C=C/c2ccco2)cc1	.	.	.	12.6µM*
O=C(c1ccc(F)c([N+](=O)[O-])c1)N1CC2CC(C1)c1cccc(=O)n1C2 (stereo not given)	-6.1%	0.9%	2.2%	2.2%
Cc1cc(OCC(=O)NC2CCS(=O)(=O)C2)c2c3c(c(=O)oc2c1)CCC3 (stereo not given)	-4.1%	8.4%	-0.5%	3.16µM*
O=C(COC(=O)c1ccc(O)cc1)Nc1ccc(Cl)cc1C(=O)c1ccccc1	-3.2%	-0.5%	-5.0%	.
CCOC(=O)C(C)Oc1cc(C)cc2oc(=O)c3c(c12)CCCC3 (stereo not given)	-6.6%[15.4 µM]	2.2%	4.8%	15.8µM*
Cc1ccccc1-c1nc(CS(=O)CC(=O)N2CCC3(CC2)OCCO3)c(C)o1 (stereo not given)	19.9%	1.1%	-2.4%	-7.3%
O=C(Nc1ccc2ccccc2c1)c1nn(C23CC4CC(CC(C4)C2)C3)cc1Br	-4.8%	-0.3%	-0.1%	20µM*
CC(C)Cn1cc(C(=O)N2CCC3(CC2)OCCO3)c2c3ccccc3n(C)c2c1=O	7.1%	-1.1%	-0.7%	15.8µM*
CC(C)OC(=O)c1c(N)n(CC2CCCO2)c2nc3ccccc3nc12 (stereo not given)	-0.7%	0.6%	2.8%	-8.2%
CCN(CC)c1ccc(CC2C(=O)N(C)C(=O)N(C)C2=O)cc1	-5.6%	-0.6%	4.4%	8.91µM*
O=C(CNC(=O)OCc1ccccc1)Nc1ccc(Br)cc1C(=O)c1ccccc1	0.7%	-0.4%	2.5%	0.3%
COc1cc2[nH]c(=O)n(-c3cccc(Cl)c3)c(=O)c2cc1OC	-16.5%	-0.9%	2.3%	28.2µM*
c1ccc2c(CN3CCCCCCC3)c[nH]c2c1	-6.3%	-1.1%	-2.4%	28.2µM*
CCCCC/C(=N/O)c1c(C)[nH]c2ccccc12	-11.6%	-1.3%	2.3%	.
CCC1(CC)C(=N)N(C)C(=O)NC1=O	-0.1%	-0.1%	4.0%	15.8µM*
CCCCn1c(=O)c(C(=O)NCc2ccccc2OC)c(O)c2ccccc21	12.7%	4.5%	3.3%	-19.5%
CCCCOC(=O)c1ccccc1N	.	.	.	4.1%
CCCC/C(=N/O)c1c(C)[nH]c2ccccc12	-5.7%	0.5%	0.3%	28.2µM*
O=C1/C(=C/c2ccc3c(c2)OCO3)N2CCC1CC2	-7.0%	0.1%	1.7%	-4.5%
O=c1[nH]c(=S)n(-c2ccccc2)c(O)c1/C=N/N1CCCCC1c1cccnc1 (stereo not given)	6.1%	5.6%	2.1%	.
CCCNC(=O)c1c(N)n(CC2CCCO2)c2nc3ccccc3nc12 (stereo not given)	-6.5%	0.7%	-17.2%	17.8µM*
SMILES	Eya2 inh	GALK inhibitor	USP2a inh	ClpP mod
CCN1C(=O)C(=C/C=C/c2ccco2)C(=O)N(CC)C1=S	23.8%	0.3%	2.1%	.
CC(=O)Nc1ccc(S(=O)(=O)N(C)CCOCc2ccccc2)cc1	-24.5%	0.7%	-0.9%	22.4µM*
Nc1ccccc1C(=O)OCC(=O)Nc1ccc(Br)cc1F	11.0%	-3.7%	1.6%	28.2µM*
COc1cccc(O)c1CN1CCCC(C(=O)c2ccccc2SC)C1 (stereo not given)	3.4%	5.1%	-3.8%	-1.9%
COc1cc(C(=O)N2Cc3ccccc3-n3nncc3C2)cc(OC)c1OC	.	.	.	0.7%
O=[N+]([O-])c1ccc(-c2ccc(C=Nc3cccc4ccccc34)o2)cc1	1.3%	-4.9%	0.7%	17.8µM*
Cn1cc(C(=O)N2CCC3(CC2)OCCO3)c2c3ccccc3n(C)c2c1=O	6.8%	-1.2%	0.8%	14.1µM*
CCn1nc(-c2cccs2)nc2c(=O)n(C)c(=O)nc1-2	?	1.26µM*	0.0%	0.4%
Cc1nc(Cl)sc1C(=O)Nc1ccc2ccccc2c1	-10.6%	1.1%	-2.5%	1.5%

Bioassay records from PubChem BioAssay.
